Here are results for 39 molecules from PubChem BioAssay (NCATS).

Values without a mark were called inactive. Unless noted, calls come from the whole dose curve; as a rule, active = well fitted curve in either direction with a large enough effect (not every such curve was filed as active); inconclusive = small, poorly fitted or top-dose-only effect, or another doubt; inactive = flat fitted curve, though single readings scatter. Records with an inconclusive call do not appear. A value given as a limit tells only on which side of the number the result lay.

Test system in the first assay: not listed separately
The assay can be described thus: Stat Signaling Pathway (AID 446).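 Note: ME-180 cervical cancer cells given 40 pM IL-6 alongside compound; SIE-controlled beta-lactamase reporter measured as 460/530 nm FRET emission ratio; % is set by controls: 0 for no effect and ±100 for the full control effect.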 The settings on record: ME-180 (cervical carcinoma) SIE beta-lactamase reporter, IL-6 stimulated, 5 h; at 17.2 µM (top of the series) unless noted. The gist of the method: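 Emission at 460 and 530 nm (excitation 405 nm) reports SIE-controlled beta-lactamase in ME-180 cells. Cells received compound with 40 pM IL-6 for 5 hrs at 37 C; data scaled between 300 pM IL-6 and 125 nM JAK-inhibitor controls.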
Regarding `CC(=O)Nn1cnc2c(c1=O)C1(CCCC1)Cc1ccccc1-2`, the activity, negative = inhibition is 10.3%.

As to `O=C(O)C1CSC(CCc2ccccc2)N1` (stereo not drawn), the activity, negative = inhibition was 27%.

As for `Cn1c(N)c(C#N)c2c(c1=S)CSC(C)(C)C2`, the activity, negative = inhibition was -2.98%.

With `CCOC(=O)c1[nH]c2ccccc2c1NC(=O)CCN1CCN(C(=O)OCC)CC1`, the activity, negative = inhibition is -0.665%.

Regarding `Cc1c(OCc2ccccc2)c(=O)ccn1Cc1ccccc1`, the activity, negative = inhibition is 1.99%.

As to `COc1ccc(/C=C(/C#N)c2cccnc2)cc1OC`, the activity, negative = inhibition was 5.95%.

On to `CCN1CCc2c(C#N)c(NCc3ccccc3)nc(N(CC)CC)c2C1`, for which the activity, negative = inhibition is 12.6%.

As to `O=C(c1ccccc1)c1cc(-c2ccccc2)on1`, the activity, negative = inhibition was -7.84%.

For `Cc1c(N2C(=O)SC(CC(=O)O)C2=O)c(=O)n(-c2ccccc2)n1C` (stereo not drawn), the activity, negative = inhibition was 6.13%.

Take `COc1ccc(-c2nnc3sc(-c4c(OC)cccc4OC)nn23)cc1`: the activity, negative = inhibition was 6.15%.

With `CCCCc1cc(=O)oc2c(CN3CCCC3)c(O)ccc12`, the activity, negative = inhibition is 3.31%.

For `COc1cc(=O)n2c(-c3ccccc3)csc2n1`, the activity, negative = inhibition was 8.66%.

For `Cn1ncc2nnn(-c3ccccc3)c(=O)c21`, the activity, negative = inhibition is 3.98%.

Take `Cc1cc2nncn2c(Cc2ccccc2)n1`: the activity, negative = inhibition was -8.81%.

As for `Cc1nnc2n(-c3ccccc3)c(=O)c3c4c(sc3n12)CC(C)CC4` (stereo not drawn), the activity, negative = inhibition is -2.29%.

In the case of `COC(=O)CNC(=O)c1c(C)cc(=O)oc1C`, the activity, negative = inhibition is 5.86%.

As to `Cc1nc(NCCO)c(C#N)c2c1COC(C)(C)C2`, the activity, negative = inhibition was 4.18%.

Take `Cn1ncc(N=Cc2ccccc2)c1C(N)=O`: the activity, negative = inhibition was 5.52%.

As for `CN(C)CCOC(=O)Cc1ccc(Cl)cc1`, the activity, negative = inhibition was -4.76%.

Consider `Cc1cc(C)n(CC2CC(=O)N(c3cc(Cl)cc(Cl)c3)C2=O)n1` (stereo not drawn), for which the activity, negative = inhibition is 2.96%.

Regarding `COC(=O)c1[nH]c2ccc(Cl)cc2c1NC(=O)C1CC1`, the activity, negative = inhibition is 1.62%.

With `O=C(Nc1ccc2c(c1)OCO2)c1cc2n(n1)C(C(F)(F)F)CC(c1ccccc1)N2` (stereo not drawn), the activity, negative = inhibition was -1.67%.

As to `CN(C)C=C1C(=O)c2ccccc2C1=O`, the activity, negative = inhibition is 1.64%.

In the case of `CCN(CC)CCN1C(=O)C(=O)/C(=C(/O)c2c(C)[nH]c(C(=O)OC)c2C)C1c1cccc(OC)c1` (stereo not drawn), the activity, negative = inhibition is 5.49%.

Regarding `CCOC(=O)Oc1ccc2c(c1)C(C)=CC(C)(C)N2C(=O)OCC`, the activity, negative = inhibition is 4.48%.

Regarding `Nc1nnc(CSc2ccc(Cl)cc2)s1`, the activity, negative = inhibition is 2.04%.

For the molecule `COC(=O)CNc1nc(-c2cccnc2)nc2ccccc12`, the activity, negative = inhibition is -8.59%.

Consider `O=C(Oc1ccccc1)c1c(Cl)cccc1P(=O)(O)O`, for which the activity, negative = inhibition is 5.05%.

As for `O=C(c1ccco1)N1CCN(c2ncnc3c2[nH]c2ccccc23)CC1`, the activity, negative = inhibition is -16.9%.

On to `Cn1c(NCCN2CCCCC2)cc(=O)n(C)c1=O`, for which the activity, negative = inhibition is 9.99%.

Consider `O=C1NC2c3ccccc3C(=O)N2c2c1cnn2-c1ccccc1` (stereo not drawn), for which the activity, negative = inhibition is -7.17%.

Regarding `CC(=O)c1c(C(C)=O)c(C)n(NC(=O)c2ccncc2)c1C`, the activity, negative = inhibition is 17%.

Regarding `COCCOC(=O)c1c(C)nc(SCC(=O)Nc2ccc(OC)cc2)c(C#N)c1-c1ccco1`, the activity, negative = inhibition is -16.8%.

In the case of `COC(=O)C(NC(=O)c1ccco1)(Nc1nc(C)cs1)C(F)(F)F` (stereo not drawn), the activity, negative = inhibition was -2.51%.

Consider `COc1ccc(C(CC(=O)O)NC(=O)OC(C)(C)C)cc1` (stereo not drawn), for which the activity, negative = inhibition is 3.55%.

Consider `O=S(=O)(c1ccc2ccccc2c1)N(CC(O)CN1CCOCC1)c1ccccc1` (stereo not drawn), for which the activity, negative = inhibition was -7.59%.

For `COC(=O)C(NC(C)=O)(Nc1nc2ccc(S(C)(=O)=O)cc2s1)C(F)(F)F` (stereo not drawn), the activity, negative = inhibition was -5.35%.

In the case of `N#Cc1ccc(-c2cccnc2)nc1SCC(=O)Nc1sc2c(c1C#N)CCC2`, the activity, negative = inhibition was -7.78%.

As to `CCOc1c(C)cc2[nH]c(CCC(=O)O)nc2c1C`, the activity, negative = inhibition is 7.03%.

The target in another assay is Glucocorticoid receptor (Homo sapiens) (UniProt P04150). Kind of assay: GR-GFP Redistribution (AID 450;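 active = compounds whose dose series gives a full or clear partial fitted curve of increased nuclear translocation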; note: potency is the fitted concentration of half-maximal effect). Conditions: U2OS GR-GFP nuclear translocation, laser cytometry, 2 h; series mostly up to 20.6 µM.
Sequence of Glucocorticoid receptor (Homo sapiens) (P04150 whole entry, looked up): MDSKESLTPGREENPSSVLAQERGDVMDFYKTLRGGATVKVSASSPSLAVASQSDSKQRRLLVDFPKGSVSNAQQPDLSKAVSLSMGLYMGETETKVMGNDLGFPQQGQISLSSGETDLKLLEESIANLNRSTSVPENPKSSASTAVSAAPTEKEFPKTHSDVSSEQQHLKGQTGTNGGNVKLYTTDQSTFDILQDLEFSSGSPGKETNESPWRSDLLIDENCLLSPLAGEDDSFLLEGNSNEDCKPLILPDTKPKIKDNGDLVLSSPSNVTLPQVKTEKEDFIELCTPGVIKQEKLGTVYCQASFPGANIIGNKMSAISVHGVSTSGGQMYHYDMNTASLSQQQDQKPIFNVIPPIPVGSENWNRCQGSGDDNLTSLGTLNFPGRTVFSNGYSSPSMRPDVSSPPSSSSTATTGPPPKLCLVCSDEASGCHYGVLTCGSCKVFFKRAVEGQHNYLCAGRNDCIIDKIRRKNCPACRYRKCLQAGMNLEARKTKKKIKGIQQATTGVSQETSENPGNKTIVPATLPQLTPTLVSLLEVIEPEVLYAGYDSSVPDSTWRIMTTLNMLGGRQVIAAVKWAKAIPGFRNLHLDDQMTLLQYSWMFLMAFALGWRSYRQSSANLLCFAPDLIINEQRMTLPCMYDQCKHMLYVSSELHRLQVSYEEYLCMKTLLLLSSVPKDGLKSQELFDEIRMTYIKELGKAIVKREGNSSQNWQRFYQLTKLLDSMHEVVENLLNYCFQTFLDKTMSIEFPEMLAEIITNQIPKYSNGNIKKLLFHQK
Turning to `CC(=O)Nn1cnc2c(c1=O)C1(CCCC1)Cc1ccccc1-2`, the Potency was more than 20.6 µM.

Turning to `O=C(O)C1CSC(CCc2ccccc2)N1` (stereo not drawn), the Potency was more than 20.6 µM.

On to `Cn1c(N)c(C#N)c2c(c1=S)CSC(C)(C)C2`, for which the Potency is more than 20.6 µM.

With `CCOC(=O)c1[nH]c2ccccc2c1NC(=O)CCN1CCN(C(=O)OCC)CC1`, the Potency was more than 20.6 µM.

For `Cc1c(OCc2ccccc2)c(=O)ccn1Cc1ccccc1`, the Potency was more than 20.6 µM.

On to `COc1ccc(/C=C(/C#N)c2cccnc2)cc1OC`, for which the Potency was more than 20.6 µM.

As to `CCN1CCc2c(C#N)c(NCc3ccccc3)nc(N(CC)CC)c2C1`, the Potency is more than 20.6 µM.

As for `O=C(c1ccccc1)c1cc(-c2ccccc2)on1`, the Potency is more than 20.6 µM.

For the molecule `Cc1c(N2C(=O)SC(CC(=O)O)C2=O)c(=O)n(-c2ccccc2)n1C` (stereo not drawn), the Potency was more than 20.6 µM.

In the case of `COc1ccc(-c2nnc3sc(-c4c(OC)cccc4OC)nn23)cc1`, the Potency was more than 20.6 µM.

Turning to `CCCCc1cc(=O)oc2c(CN3CCCC3)c(O)ccc12`, the Potency is more than 20.6 µM.

For the molecule `COc1cc(=O)n2c(-c3ccccc3)csc2n1`, the Potency was more than 20.6 µM.

For `Cn1ncc2nnn(-c3ccccc3)c(=O)c21`, the Potency is more than 20.6 µM.

For `Cc1cc2nncn2c(Cc2ccccc2)n1`, the Potency was more than 20.6 µM.

Turning to `Cc1nnc2n(-c3ccccc3)c(=O)c3c4c(sc3n12)CC(C)CC4` (stereo not drawn), the Potency is more than 20.6 µM.

In the case of `COC(=O)CNC(=O)c1c(C)cc(=O)oc1C`, the Potency is more than 20.6 µM.

On to `Cc1nc(NCCO)c(C#N)c2c1COC(C)(C)C2`, for which the Potency is more than 20.6 µM.

For the molecule `Cn1ncc(N=Cc2ccccc2)c1C(N)=O`, the Potency was more than 20.6 µM.

Turning to `CN(C)CCOC(=O)Cc1ccc(Cl)cc1`, the Potency was more than 20.6 µM.

Consider `Cc1cc(C)n(CC2CC(=O)N(c3cc(Cl)cc(Cl)c3)C2=O)n1` (stereo not drawn), for which the Potency was more than 20.6 µM.

Turning to `COC(=O)c1[nH]c2ccc(Cl)cc2c1NC(=O)C1CC1`, the Potency is more than 20.6 µM.

Take `O=C(Nc1ccc2c(c1)OCO2)c1cc2n(n1)C(C(F)(F)F)CC(c1ccccc1)N2` (stereo not drawn): the Potency was more than 20.6 µM.

As to `CN(C)C=C1C(=O)c2ccccc2C1=O`, the Potency is more than 20.6 µM.

For the molecule `CCN(CC)CCN1C(=O)C(=O)/C(=C(/O)c2c(C)[nH]c(C(=O)OC)c2C)C1c1cccc(OC)c1` (stereo not drawn), the Potency was more than 20.6 µM.

Turning to `CCOC(=O)Oc1ccc2c(c1)C(C)=CC(C)(C)N2C(=O)OCC`, the Potency is more than 20.6 µM.

For the molecule `Nc1nnc(CSc2ccc(Cl)cc2)s1`, the Potency was more than 20.6 µM.

As to `COC(=O)CNc1nc(-c2cccnc2)nc2ccccc12`, the Potency is more than 20.6 µM.

As to `O=C(Oc1ccccc1)c1c(Cl)cccc1P(=O)(O)O`, the Potency was more than 20.6 µM.

Regarding `O=C(c1ccco1)N1CCN(c2ncnc3c2[nH]c2ccccc23)CC1`, the Potency is more than 20.6 µM.

As for `Cn1c(NCCN2CCCCC2)cc(=O)n(C)c1=O`, the Potency is more than 20.6 µM.

For the molecule `O=C1NC2c3ccccc3C(=O)N2c2c1cnn2-c1ccccc1` (stereo not drawn), the Potency is more than 20.6 µM.

Take `CC(=O)c1c(C(C)=O)c(C)n(NC(=O)c2ccncc2)c1C`: the Potency was more than 20.6 µM.

`COCCOC(=O)c1c(C)nc(SCC(=O)Nc2ccc(OC)cc2)c(C#N)c1-c1ccco1`: the Potency is more than 20.6 µM.

Turning to `COC(=O)C(NC(=O)c1ccco1)(Nc1nc(C)cs1)C(F)(F)F` (stereo not drawn), the Potency is more than 20.6 µM.

Consider `COc1ccc(C(CC(=O)O)NC(=O)OC(C)(C)C)cc1` (stereo not drawn), for which the Potency was more than 20.6 µM.

Consider `O=S(=O)(c1ccc2ccccc2c1)N(CC(O)CN1CCOCC1)c1ccccc1` (stereo not drawn), for which the Potency was more than 20.6 µM.

With `COC(=O)C(NC(C)=O)(Nc1nc2ccc(S(C)(=O)=O)cc2s1)C(F)(F)F` (stereo not drawn), the Potency was more than 20.6 µM.

On to `N#Cc1ccc(-c2cccnc2)nc1SCC(=O)Nc1sc2c(c1C#N)CCC2`, for which the Potency was more than 20.6 µM.

Take `CCOc1c(C)cc2[nH]c(CCC(=O)O)nc2c1C`: the Potency was more than 20.6 µM.
